# Source: PubChem BioAssay
# Most compounds without a hit are left out; they make up all but 12% or so of the library.
# JMJD2A Tudor inh – blocks the human JMJD2A Tudor domain. Potency, µM (highest dose often 114 µM), inactives show at the highest dose activity change, negative = inhibition, actives largely listed as inhibitors. O75164. 390,000 tested, 4.4% active. AlphaScreen JMJD2A-Tudor / H3K4me3 peptide binding; note: % is set by controls: 0 for no effect and ±100 for the full control effect; nearly all actives have a fitted effect of over 50% in size
# G9a inh – blocks human histone lysine methyltransferase G9a; Q96KQ7; G9a H3K9 monomethylation, AlphaScreen, 2 h; Potency, µM (doses to about 102 µM), for the others: top-dose activity, negative = inhibition, usual class: inhibitors; 350,000 tested, 8.8% active; note: % is set by controls: 0 for no effect and ±100 for the full control effect; nearly all actives have a fitted effect of over 75% in size
#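 Quantitative HTS format: methyltransferase activity on a biotin-tagged H3K9 peptide is measured by AlphaScreen, using a rabbit anti-monomethyl-H3K9 antibody with streptavidin donor and anti-IgG acceptor beads. Final levels are 20 nM enzyme, 500 nM peptide, 20 uM SAM; 2 h RT.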
# TDP1 inh – blocks human tyrosyl-DNA phosphodiesterase 1; recombinant TDP1, AlphaScreen DNA substrate cleavage; Potency, µM (top dose mostly 130 µM), without a hit: at the highest dose activity change, negative = inhibition, actives largely listed as inhibitors; 350,000 tested, 0.28% active; note: % is set by controls: 0 for no effect and ±100 for the full control effect; nearly all actives have a fitted effect of over 40% in size
#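 Signal: AlphaScreen proximity between streptavidin donor and anti-FITC acceptor beads on intact substrate. Reaction: Tdp1 1 nM, substrate 15 nM final, 5 min RT after 15 min compound preincubation.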
# BAZ2B inh – inhibitors of human BAZ2B bromodomain. AlphaScreen BAZ2B-H3K14Ac peptide displacement. Potency, µM (highest dose often 114 µM), inactives show at the highest dose activity change, negative = inhibition, actives largely listed as inhibitors. 360,000 tested, 4.4% active; note: % is set by controls: 0 for no effect and ±100 for the full control effect; nearly all actives have a fitted effect of over 60% in size
# Target sequence (Q9UIF8 whole entry, looked up): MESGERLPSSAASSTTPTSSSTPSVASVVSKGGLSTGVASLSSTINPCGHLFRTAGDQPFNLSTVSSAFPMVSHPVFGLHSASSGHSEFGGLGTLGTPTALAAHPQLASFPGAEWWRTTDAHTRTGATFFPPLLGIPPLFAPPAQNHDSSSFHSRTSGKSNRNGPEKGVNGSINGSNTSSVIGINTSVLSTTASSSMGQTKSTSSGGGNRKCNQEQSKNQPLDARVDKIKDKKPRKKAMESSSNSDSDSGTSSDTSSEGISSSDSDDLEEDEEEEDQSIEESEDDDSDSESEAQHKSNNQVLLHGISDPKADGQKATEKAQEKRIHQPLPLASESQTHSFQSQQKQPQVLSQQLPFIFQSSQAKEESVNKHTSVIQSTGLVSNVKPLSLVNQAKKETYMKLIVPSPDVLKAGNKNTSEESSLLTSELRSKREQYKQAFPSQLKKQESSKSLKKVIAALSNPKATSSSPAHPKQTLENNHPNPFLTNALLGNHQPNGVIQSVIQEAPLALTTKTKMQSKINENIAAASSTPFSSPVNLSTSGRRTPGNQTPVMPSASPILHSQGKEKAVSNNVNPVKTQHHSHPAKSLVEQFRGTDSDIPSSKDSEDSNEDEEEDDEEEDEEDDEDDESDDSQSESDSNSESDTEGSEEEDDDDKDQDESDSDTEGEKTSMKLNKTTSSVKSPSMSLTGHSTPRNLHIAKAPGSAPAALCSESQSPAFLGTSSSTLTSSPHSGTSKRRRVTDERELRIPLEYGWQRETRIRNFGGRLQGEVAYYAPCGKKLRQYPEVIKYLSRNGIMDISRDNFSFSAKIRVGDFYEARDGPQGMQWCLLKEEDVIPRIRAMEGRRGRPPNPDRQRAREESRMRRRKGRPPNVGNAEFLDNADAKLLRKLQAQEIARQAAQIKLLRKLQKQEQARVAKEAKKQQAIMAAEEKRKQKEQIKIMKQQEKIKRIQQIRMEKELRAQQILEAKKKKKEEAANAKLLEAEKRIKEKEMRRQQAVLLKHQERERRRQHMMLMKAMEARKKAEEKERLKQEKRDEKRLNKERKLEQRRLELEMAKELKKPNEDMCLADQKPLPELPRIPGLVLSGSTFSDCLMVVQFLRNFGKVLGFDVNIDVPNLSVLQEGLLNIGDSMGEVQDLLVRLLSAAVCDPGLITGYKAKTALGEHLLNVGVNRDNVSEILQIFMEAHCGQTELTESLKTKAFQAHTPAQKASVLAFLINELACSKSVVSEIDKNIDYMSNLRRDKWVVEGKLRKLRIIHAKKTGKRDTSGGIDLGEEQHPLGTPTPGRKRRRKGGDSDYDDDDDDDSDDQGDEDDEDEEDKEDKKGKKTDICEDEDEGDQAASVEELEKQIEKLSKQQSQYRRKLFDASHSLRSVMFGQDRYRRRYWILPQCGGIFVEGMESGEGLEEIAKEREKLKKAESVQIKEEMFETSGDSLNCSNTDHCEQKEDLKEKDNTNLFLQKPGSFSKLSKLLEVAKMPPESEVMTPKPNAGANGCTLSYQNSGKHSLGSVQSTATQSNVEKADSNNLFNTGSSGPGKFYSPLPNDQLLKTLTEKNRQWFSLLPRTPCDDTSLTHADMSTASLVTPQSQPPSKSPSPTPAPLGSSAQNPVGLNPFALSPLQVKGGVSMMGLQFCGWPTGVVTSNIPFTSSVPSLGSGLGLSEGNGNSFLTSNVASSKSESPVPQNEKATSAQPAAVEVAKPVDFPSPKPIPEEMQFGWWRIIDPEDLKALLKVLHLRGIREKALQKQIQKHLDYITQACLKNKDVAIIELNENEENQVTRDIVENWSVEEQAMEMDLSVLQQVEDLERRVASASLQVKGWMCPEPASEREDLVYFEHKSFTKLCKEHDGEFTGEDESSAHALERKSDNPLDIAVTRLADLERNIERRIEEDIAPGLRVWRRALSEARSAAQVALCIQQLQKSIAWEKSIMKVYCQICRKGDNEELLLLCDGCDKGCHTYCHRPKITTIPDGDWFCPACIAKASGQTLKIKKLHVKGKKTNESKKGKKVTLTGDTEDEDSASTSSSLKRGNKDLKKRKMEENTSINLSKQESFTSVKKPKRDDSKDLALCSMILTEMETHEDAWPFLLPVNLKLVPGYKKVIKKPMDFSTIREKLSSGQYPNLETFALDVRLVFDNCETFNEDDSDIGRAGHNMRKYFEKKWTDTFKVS
#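 Complex of BAZ2B and biotin-H3K14Ac (50 nM apiece) forms over 30 min at RT, then faces library compounds up to 110 uM for another 30 min; AlphaScreen beads added, 20 min dark incubation, luminescence read.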
# HP1b binding inh – blocks HP1-beta chromodomain binding to methylated histone tails; P83916; AlphaScreen HP1-beta / biotin-H3K9me3 peptide binding; Potency, µM (series often up to 114 µM), without a hit: top-dose activity change, negative = inhibition, usual class: inhibitors; 390,000 tested, 0.56% active; note: nearly all actives have a fitted effect of over 70% in size
#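 AlphaScreen: HP1-beta (50 nM) preformed 30 min with biotin-H3(1-18)K9me3 peptide (50 nM) in PBS pH 7.4, 0.01% Tween-20. Compound added for 30 min at RT, then streptavidin donor/nickel chelate acceptor beads (10 ug/mL) for 30 min.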
# Sfp inh – blocks B. subtilis Sfp PPTase activity; 310,000 tested, 3.5% active; Potency, µM, for inactives: largest response in the series, negative = inhibition, usual class: inhibitors; Q9F4F7; Biochemical Sfp PPTase activity, qHTS;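 note: the enzyme is Sfp with the accession as filed and its product quenches rhodamine fluorescence; 0% = enzyme reaction without inhibitor and -100% = no enzyme wells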
#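 Step 1, compound plus 15 nM Sfp-PPTase, 15 min, room temperature. Step 2, add rhodamine-CoA (5 uM) and BHQ-2-YbbR (12.5 uM). Step 3, read 525/598 nm fluorescence at 0 and 30 min.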
# An asterisk follows results filed as active; ? = inconclusive; nt = not tested or not shown; [ ] = dose if it differs, or a comment. Calls come from the whole dose curve; as a rule, active = well fitted curve in the direction sought with a large enough effect; inconclusive = small, poorly fitted or top-dose-only effect, or another doubt; inactive = no such curve, though single readings can be large; an effect the other way counts as inactive or inconclusive. Potency is the fitted concentration of half-maximal effect.
SMILES,JMJD2A Tudor inh,G9a inh,TDP1 inh,BAZ2B inh,HP1b binding inh,Sfp inh
OC(CNCc1ccco1)Cn1c2ccccc2c2ccccc21 (stereo not given),?,50µM*,1%,?,-9%,7%
CC(C)(C)C1CCc2onc(C(=O)Nc3sc4c(c3C(N)=O)CCCC4)c2C1 (stereo not given),-25%,3.2µM*,-5%,0%,?,nt
CC1CCC(NC(=O)c2ccc(/C=C3\Oc4ccccc4N(C)C3=O)cc2)CC1 (stereo not given),nt,-6%,1%,11%,nt,-2%
OCCN(CCO)Cc1ccc(Br)cc1,20µM*,20µM*,4%,50µM*,-35%,-1%
Cc1cc2occ(CC(=O)N(C)CC(=O)Nc3c(C)cccc3C)c2cc1C,-8%,40µM*,5%,1%,5%,nt
Cc1cccnc1NC(=S)NC(=O)c1oc2ccccc2c1C,-15%,?,-3%,5%,23%,-6%
Cc1ccc(-n2c(SCC(=O)N3CCOCC3)nnc2-c2ccncc2)cc1C,-4%,18%[12.7 µM],nt,-4%,26%,18%
CCN1CCN(CC(=O)N2c3ccccc3Sc3ccccc32)CC1,-4%,-24%,nt,-6%,22%,19%
C(=N\Nc1nc(N2CCCCC2)nc(N2CCCCC2)n1)/c1c[nH]c2ccccc12,35µM*,?,5%,40µM*,6%,25%
Cc1ccc(Nc2cc(C)nc3ncnn23)cc1,-13%,71µM*,nt,-18%,28%,21%
Cn1c(=O)c2cc(S(=O)(=O)NCCC(=O)N3CC=C(c4ccccc4)CC3)ccc2n(C)c1=O,-5%,-23%,2%,-25%,29%,8%
CCn1c(/C=C/c2c[nH]c3ccccc23)nc2ccccc2c1=O,56µM*,2%,3%,-5%,-3%,12%
O=C(NC1CCCCC1)C(=S)N1CCOCC1,-3%,?,-3%,-7%,-2%,50µM*
CCOC1=NC(=C(c2ccccc2)c2ccccc2)OC1=O,25µM*,nt,nt,nt,-28%,nt
CCOC(=O)c1c(NC(=O)/C=C/c2ccc(OCC)cc2)sc2c1CCC2,-14%,29%[59 µM],-5%[12.3 µM],36%,73%,nt
COC(=O)/C(=N/Nc1ccccc1Cl)Sc1nnc(C(O)c2ccccc2)n1-c1ccccc1 (stereo not given),-18%,45µM*,3%,15%,30%,-22%
CCOC(=O)CC1CCCCN1Cc1cn[nH]c1-c1ccc(F)cc1F (stereo not given),0%,3%,-4%,0%,35%,15%
COc1cc2c(cc1OC)C(C(=O)Nc1ccccn1)C(c1cccnc1)N(C)C2=O (stereo not given),-12%[57.1 µM],nt,0%,79µM*,81%,16%
Cc1oc2c(O)c(O)ccc2c(=O)c1-c1cnn(-c2ccccc2)c1,?,?,-7%,?,10%,?
Cc1cc(C(=O)CCl)c(C)n1Cc1ccco1,?,-43%,-6%,?,?,-24%
Cc1cccc(NC(=S)NNC(=O)c2ccc3c(c2)OCO3)c1,-24%,45µM*,8%,-10%,25%,3%
CCOc1ccccc1N1CCN(c2nc3ccccc3nc2C(C#N)C(=O)OC)CC1 (stereo not given),-14%,nt,6%,-38%,7%,-1%
CCCCn1c(=O)nc2n(-c3ccc(Cl)cc3)c3ccccc3cc-2c1=O,4%,40µM*,8%,7%,34%,-28%
O=C(NNc1ccc([N+](=O)[O-])cc1)c1ccccc1Cl,-19%,?,0%,-4%,17%,-27%
COC(=O)c1ccc(NC(=S)Nc2ccc(O)cc2)cc1,-8%,50µM*,2%,-5%,24%,?
SMILES,JMJD2A Tudor inh,G9a inh,TDP1 inh,BAZ2B inh,HP1b binding inh,Sfp inh
Cc1cc(=O)n2nc(N(C)CC(=O)NCc3cccc(Br)c3)sc2n1,0%,17%[59 µM],-3%,3%,48%,nt
COc1ccc(NC(=O)CSc2ccc(-c3ccco3)nn2)cc1OC,-24%,?,4%,-24%,22%,45µM*
CC(C)c1ccc(N(CC(=O)NCc2ccco2)C(=O)CCC(=O)Nc2ccccn2)cc1,-3%,25µM*,-10%,-2%,31%,12%
COc1cccc(C2c3c(ncn(-c4ccccc4Cl)c3=N)Oc3ccc4ccccc4c32)c1 (stereo not given),?,nt,4%,nt,nt,nt
CCn1cc(S(=O)(=O)c2ccc(C)cc2)c(=O)c2cc(OC)ccc21,-14%,13%,3%,-5%,29%,12%
Cc1[nH]c2ccccc2c1C(=O)C(C)OC(=O)c1ccc(NC(=O)CC#N)cc1 (stereo not given),-23%,-42%,-1%,-17%,29%,nt
CCOc1ccc(C(=O)OCc2cc(=O)n3nc(C4CC4)sc3n2)cc1,-8%,5%[59 µM],2%,-6%,19%,nt
CC(C)CC1Nc2ccc(C(=O)NCCCOC(C)C)cc2NC1=O (stereo not given),-11%,-3%[59 µM],-1%,2%,29%,nt
Cn1c(NC(=O)c2ccc(F)cc2)c(-c2ccccn2)c(=O)c2ccccc21,0%,?,4%,-19%,29%,3%
Cn1cccc1-c1cc(C(=O)N/N=C/c2cc(Br)ccc2O)[nH]n1,-11%,0%[59 µM],79µM*,6%,50%,-1%
CC1CN(CCCCOc2ccc(F)cc2)CC(C)O1 (stereo not given),?,10µM*,3%,50µM*,50µM*,-28%
Nc1nc(-n2cnnc2)nn1-c1ccccc1,-11%,4%[59 µM],6%,4%,21%,-2%
O=C(CCCc1nc2ccccc2s1)NNC(=O)CCN1CCN(Cc2ccccc2)CC1,-10%,35µM*,4%,-22%,12%,15%
CC(=O)N1CCOc2cc(S(=O)(=O)Nc3cccc(C(F)(F)F)c3)c(Cl)cc21,-26%,0%[59 µM],11µM*,2%,61%,nt
CCN=C1S/C(=C\c2cn(C(C)=O)nc2-c2ccccc2)C(=O)N1CC,1%,16%[59 µM],2%,9%,28%,-3%
CCOC(=O)c1ccc(NC(=O)Cn2nnc(-c3ccccc3F)n2)cc1,-2%,8%[59 µM],1%,3%,15%,-3%
CCN(CC)CCN(C(=O)c1cc2ccccc2cc1OC)c1nc2ccc(F)cc2s1,32µM*,40µM*,13%,?,19%,-26%
Cc1ccsc1C1Nc2ccc3ncccc3c2C2=C1C(=O)CC(C)(C)C2 (stereo not given),-28%,-1%,0%,-5%,-3%,9%
CC(=C\c1ccccc1)/C=C1/SC(=S)N(CCCC(=O)O)C1=O,-35%,40µM*,nt,?,-11%,-15%
Cc1noc(C)c1CCC(=O)N1CCCC(CCC(=O)NCc2ccccc2F)C1 (stereo not given),-4%,24%[12.7 µM],-10%,-6%,22%,12%
COc1ccc(OC)c(Nc2nc(C3CC3)nc3c2nnn3Cc2ccccc2)c1,9%,41%,-4%,0%,45%,6%
